This is an account of results in PubChem BioAssay (NCATS).

For test [1] the following is noted: Ebola virus entry assay, ratio channel.
For test [2] the following is noted: Ebola virus entry assay, green channel fluorescence.
For test [3] the following is noted: Ebola virus entry assay, reporter ratio channel; AC50: Channel type: primary unless noted; outcome: Channel type: primary unless noted.
The conditions of test [4]: Ebola virus entry assay, blue channel (ratio component).
The conditions of test [5]: Ebola virus entry cell assay, ratio channel.
Test [6] is described as follows: High-throughput drug toxicity screening in the BPDCN cell line Gen2.2 (AID 1224824).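 Note: cells exposed to compounds for 48 h before reading.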 The conditions noted are these: Gen2.2 BPDCN cells; at 45.8 µM (top of the series) unless noted. The method, boiled down: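 CellTiter-Glo luminescence after 48 h compound exposure of Gen2.2 cells; percent activity set with DMSO as 100% and bortezomib (9.2 uM final) as 0%. Cells seeded at 500 per well, RPMI + 10% FBS, 37 °C.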

For test [7] the following is noted: Ebola virus entry assay, blue channel fluorescence.
The conditions of test [8]: Ebola virus entry reporter assay, green channel fluorescence. On the technique in general: A reporter such as luciferase makes a cellular process visible.

Each structure is given as a SMILES string. For part of these data: Measured potencies and affinities stand elsewhere. The source made the active and inactive calls.

As to `NC(N)=NS(=O)(=O)c1ccc(N)cc1`, the outcome in test [1], in test [2], in test [3] and in test [4] was inactive.
Turning to `O=C(c1ccccc1)C(O)c1ccccc1` (stereo unspecified), the outcome in test [1], in test [2], in test [3] and in test [4] was inactive.
In the case of `CCC[C@@H]1C[C@@H](C(=O)N[C@@H]([C@H]2O[C@H](SC)[C@H](O)[C@@H](O)[C@H]2O)[C@@H](C)O)N(C)C1`, the result in test [1], in test [2], in test [3] and in test [4] was inactive.
With `CCN1CCCC1CN` (stereo unspecified), the outcome in test [1], in test [2], in test [3] and in test [4] was inactive.
With `CC1CCc2c(N3CCC(O)CC3)c(F)cc3c(=O)c(C(=O)O)cn1c23` (stereo unspecified), the result in test [1], in test [2], in test [3] and in test [4] was inactive.
`NC(=O)c1ccc([N+](=O)[O-])cc1Cl`: the outcome in test [1], in test [2], in test [3] and in test [4] was inactive.
`CN1CCN(C(=O)C2CCCCC2)CC1`: the result in test [1], in test [2], in test [3] and in test [4] was inactive.
On to `Cc1c(I)c(=O)n(-c2ccccc2)n1C`, for which the result in test [1], in test [2], in test [3] and in test [4] was inactive.
Consider `CCCCCCCCCCCCSCCOCCO`, for which the result in test [1], in test [2], in test [3] and in test [4] was inactive.
For `CCN(CC)CC(=O)Oc1ccc(NC(C)=O)cc1`, the result in test [1], in test [2], in test [3] and in test [4] was inactive.
For `O=c1cc(O)c(Cl)c[nH]1`, the result in test [1], in test [2], in test [3] and in test [4] was inactive.
On to `NC(=O)c1ncn([C@@H]2O[C@H](CO)[C@@H](O)[C@H]2O)c1O`, for which the outcome in test [1], in test [2], in test [3] and in test [4] was inactive.
Turning to `Cc1cnc(NC(=O)C2=C(O)c3ccccc3S(=O)(=O)N2C)s1`, the result in test [1], in test [2], in test [3] and in test [4] was inactive.
With `COCCCN1CCC(NC(=O)c2cc(Cl)c(N)c3c2OCC3)CC1`, the outcome in test [1], in test [2], in test [3] and in test [4] was inactive.
As for `Cc1cc2c(cc1S(N)(=O)=O)S(=O)(=O)CCC2`, the outcome in test [1], in test [2], in test [3] and in test [4] was inactive.
As to `ClCCN1CCCC1`, the outcome in test [1], in test [2], in test [3] and in test [4] was inactive.
For `Nc1nc(N)nc(NC2CC2)n1`, the result in test [1], in test [2], in test [3] and in test [4] was inactive.
In the case of `CC(=O)N(CC(O)CO)c1c(I)c(C(=O)NCC(O)CO)c(I)c(C(=O)NCC(O)CO)c1I` (stereo unspecified), the outcome in test [1], in test [2], in test [3] and in test [4] was inactive.
`c1ccc2c(c1)sc1ccccc12`: the result in test [1], in test [2], in test [3] and in test [4] was inactive.
On to `CCCC(=O)O[C@]1(C(=O)CO)CC[C@H]2[C@@H]3CCC4=CC(=O)CC[C@]4(C)[C@H]3[C@@H](O)C[C@@]21C`, for which the outcome in test [1], in test [2], in test [3] and in test [4] was inactive.
Regarding `O=C(Nc1ccc(Cl)c(Cl)c1)C1CC1`, the outcome in test [1], in test [2], in test [3] and in test [4] was inactive.
As for `Cc1ncc(CO)c(C=O)c1O`, the result in test [1], in test [2], in test [3] and in test [4] was inactive.
In the case of `Nc1ccc([N+](=O)[O-])c(C(F)(F)F)c1`, the result in test [1], in test [2], in test [3] and in test [4] was inactive.
For `CN(C)CCOC(=O)C(c1ccccc1)C1(O)CCCC1` (stereo unspecified), the outcome in test [1], in test [2], in test [3] and in test [4] was inactive.
With `NCc1ccc(S(N)(=O)=O)cc1`, the result in test [1], in test [2], in test [3] and in test [4] was inactive.
Regarding `NNc1ccccc1`, the outcome in test [1], in test [2], in test [3] and in test [4] was inactive.
For the compound `O=C(O)CCCC[C@@H]1SC[C@@H]2NC(=O)N[C@@H]21`, the outcome in test [1], in test [2], in test [3] and in test [4] was inactive.
For `CCCCCCCC/C=C\CCCCCCCC(=O)NCc1ccc(O)c(OC)c1`, the result in test [1], in test [2], in test [3] and in test [4] was inactive.
`Cc1c(F)c(N2CCNC(C)C2)cc2c1c(=O)c(C(=O)O)cn2C1CC1` (stereo unspecified): the result in test [1], in test [2], in test [3] and in test [4] was inactive.
In the case of `Cc1cc(-n2nc3ccc(Cl)cc3n2)c(O)c(C(C)(C)C)c1`, the outcome in test [1], in test [2], in test [3] and in test [4] was inactive.
For the compound `CC(C)CCCC(C)NCCC(C)C` (stereo unspecified), the outcome in test [1], in test [2], in test [3] and in test [4] was inactive.
In the case of `C[C@@H](N)[C@@H](O)c1ccccc1`, the outcome in test [1], in test [2], in test [3] and in test [4] was inactive.
On to `CCN(CC)C(=O)c1ccc(O)c(OC)c1`, for which the outcome in test [1], in test [2], in test [3] and in test [4] was inactive.
For the compound `Nc1ccc(S(=O)(=O)NC(=O)c2ccccc2)cc1`, the result in test [1], in test [2], in test [3] and in test [4] was inactive.
Turning to `COc1nccnc1NS(=O)(=O)c1ccc(N)cc1`, the result in test [1], in test [2], in test [3] and in test [4] was inactive.
In the case of `N=C(N=C(N)N)N1CCOCC1`, the result in test [1], in test [2], in test [3] and in test [4] was inactive.
Broadly, the AC50 is the concentration at which the activity in the assay is half-maximal. Regarding `C=CCN1C[C@H](C(=O)N(CCCN(C)C)C(=O)NCC)C[C@@H]2c3cccc4[nH]cc(c34)C[C@H]21`, the half-maximal activity concentration (AC50) in test [5] was 15.8 µM (active).
In the case of `C=C[C@H]1CN2CC[C@H]1C[C@H]2[C@H](O)c1ccnc2ccc(OC)cc12`, in test [5], the result was inactive.
On to `C[C@]12CC[C@H]3[C@@H](CC[C@@]45O[C@H]4C(O)=C(C#N)C[C@]35C)[C@H]1CC[C@H]2O`, for which the result in test [1], in test [3] and in test [4] was inactive. In test [6], this compound returned a cell viability, % of control (lower = more cytotoxic) of 28.9%.
Consider `Nc1ccc(C(=O)O)c(O)c1`, for which the compound was called inactive in test [2], in test [7], in test [3], in test [4], in test [8] and in test [5].
